Screening results from PubChem.
The list is a sample of the results.
aSyn 5UTR act = Activators via SNCA 5'UTR binding, MLPCN | AID 1814, 2009 | hit rate 7.1% among 300,000 | activity score, % (tested at 7.5 µM), hits read low | alpha-synuclein 5'UTR reporter, activators screen; in the data active means activity score below about -60%
Large screens that a line does not name were inactive.

O=C(COc1ccc(Cl)cc1Cl)NC1CCSC1=O (configuration not stated)	aSyn 5UTR act -86
Cc1ccc2nc(-c3ccc(NC(=O)CSCC(=O)O)cc3)sc2c1	aSyn 5UTR act -196.8
O=C(Nc1ccccc1)c1ccc2c(c1)OCCO2	aSyn 5UTR act -87
CCc1nnc(NC(=O)c2sc3nc4c(cc3c2N)CCCCCC4)s1	aSyn 5UTR act -75
CN(C)c1ccc(NC(=O)C2C3C=CC(C3)C2C(=O)O)cc1 (configuration not stated)	aSyn 5UTR act -73
O=C(NNS(=O)(=O)c1ccccc1[N+](=O)[O-])c1cccc([N+](=O)[O-])c1	aSyn 5UTR act -69
O=c1[nH]c2ccccc2nc1-c1ccccc1	aSyn 5UTR act -73
C(=C\c1nc(-c2ccccc2)no1)/c1ccccc1	aSyn 5UTR act -154
O=C(c1cc(-c2cccc(O)c2)on1)N1CCCC1	aSyn 5UTR act -106.5
CCC(=NCCc1c(C)[nH]c2ccc(OC(F)(F)F)cc12)C1=C(O)CC(c2ccccc2)CC1=O (configuration not stated)	none
Cc1ccc(Nc2nc(NCCO)c3ccccc3n2)cc1C	aSyn 5UTR act -76
CCO[C@H]1OC(C(=O)NCc2nc3ccccc3[nH]2)=C[C@@H](C2CC2)[C@@H]1CCCO	none
COc1cc(C(=O)N/N=C/C2CC=CCC2)cc(OC)c1OC (configuration not stated)	none
CS/C(N)=N/N=C/c1ccc([N+](=O)[O-])cc1	aSyn 5UTR act -133
Cc1ccc(N(C)/N=C/c2ccc(Cl)cc2Cl)nn1	aSyn 5UTR act -92
Brc1ccc(-c2csc(NC3=NCCCCC3)n2)cc1	aSyn 5UTR act -138
CC1(C)CC(NC(=O)COc2ccccc2Cl)CC(C)(C)N1	aSyn 5UTR act -66.0
FC(F)Oc1ccc(NC(=S)NC2CCCCCCC2)cc1	aSyn 5UTR act -93
CC(C)(C)SCCNC(=O)/C=C/c1ccc(F)cc1	aSyn 5UTR act -67.8
Oc1ccccc1-c1nnc(COc2ccccc2)o1	aSyn 5UTR act -87.9
COc1cccc(N/C=C/C(=O)c2ccc(OC)c(OC)c2)c1	aSyn 5UTR act -97
Cc1cc2c(C)cc(=O)[nH]c2cc1NC(=O)CCl	aSyn 5UTR act -70
Cc1cccc2sc(NC(=O)c3ccc(OCC4CCCO4)cc3)nc12 (configuration not stated)	aSyn 5UTR act -144
CCN(CC)C(=O)Oc1ccc2cc(Br)ccc2c1	aSyn 5UTR act -86.8
COc1ccccc1Nc1nc(-c2cccs2)cs1	aSyn 5UTR act -254.2
CCCC(=O)Nc1ccc2nc(SCC(=O)Nc3ccc(N4CCOCC4)c(Cl)c3)sc2c1	aSyn 5UTR act -150
CCN(CC)C(=O)CSc1nnc(-c2ccccc2)o1	aSyn 5UTR act -137
COc1cc(OC)c2c(c1)O/C(=C\c1ccccc1)C2=O	aSyn 5UTR act -153.7
Cc1cc(Cl)ccc1OCCCC(=O)N1CCCCC1	aSyn 5UTR act -101
Cc1cc2ccccn2c1C(=S)NC(=O)c1ccccc1	aSyn 5UTR act -82
Cc1cccc(C)c1OCc1cc(C(=O)N2CC3C[C@@H]4CC2C[C@H](C3)C4)no1	aSyn 5UTR act -117
Cc1nnc(Oc2ccccc2F)c2ccccc12	aSyn 5UTR act -93.9
O/N=C/c1ccc(OCc2ccccc2F)c(Cl)c1	aSyn 5UTR act -92
Oc1ccc(-c2csc(-c3c[nH]c4ccccc34)n2)c(O)c1	aSyn 5UTR act -323
CCCNc1nc(C)nc2c1cnn2CCc1ccccc1	aSyn 5UTR act -105
CCc1ccc(NC(=O)CSc2ccccn2)cc1	aSyn 5UTR act -74
COc1ccc(Cc2nc3ccc(C(=O)NCc4cc(C)no4)cc3o2)cc1	aSyn 5UTR act -103.8
CN(Cc1nc(-c2cccs2)no1)CC(O)c1ccccc1 (configuration not stated)	aSyn 5UTR act -62
COc1cccc2cc(-c3ccnc(N)n3)oc12	aSyn 5UTR act -80
O=C(CSc1nnc(-c2ccccc2F)o1)N1CCCC1	aSyn 5UTR act -76
Cc1cc(C(=O)Cn2nnc3ccccc3c2=O)c(C)n1-c1ccccc1F	none
Cc1ccc(CNc2ccc3c(c2)ncn3C(C)C)cc1	aSyn 5UTR act -144
O=C(Nc1nc2ccc(F)cc2s1)C1=NN(c2ccccc2)C(=O)CC1	aSyn 5UTR act -97
Cc1cccc(-n2[nH]c3c4c(ccc3c2=O)C(=O)c2ccccc2C4=O)c1	aSyn 5UTR act -62.0
O=C(Nc1ccc(NC(=O)c2ccco2)nc1)c1cccnc1	aSyn 5UTR act -75.3
CS(=O)(=O)c1ccc2nc(NC(=O)c3cccc(Cl)c3)sc2c1	aSyn 5UTR act -72
COc1cc([C@@H]2c3cc4c(cc3[C@H](O)[C@H]3COC(=O)[C@H]23)OCO4)cc(OC)c1OC	none
Brc1ccc(OCc2nc3ccccc3[nH]2)cc1	aSyn 5UTR act -214
c1ccn2c(SCc3cn4ccsc4n3)nnc2c1	aSyn 5UTR act -166
O=c1c2ccccc2oc2ccc(-c3ccc4[nH]ccc4c3)cc12	aSyn 5UTR act -154.1
Nc1ccc2nc(SCC(=O)Nc3ccc(N4CCOCC4)c(Cl)c3)sc2c1	aSyn 5UTR act -174
CNC(=O)NC(=O)C(C)OC(=O)c1c2c(nc3ccccc13)/C(=C/c1cccs1)CC2 (configuration not stated)	aSyn 5UTR act -143
C#CCn1cnc2c(cnn2-c2ccc(C)c(C)c2)c1=O	aSyn 5UTR act -107
CC(Cc1ccccc1)NC(=O)c1cc2ccccc2o1 (configuration not stated)	aSyn 5UTR act -162
COc1ccc(C2NC(=S)NC3=C2CCCC3=C2SCCS2)cc1 (configuration not stated)	aSyn 5UTR act active
Cc1cccc(NC(=O)c2cc(-c3cc(C)c(C)cc3O)n[nH]2)c1	aSyn 5UTR act -234
O=C(Cc1cccs1)Nc1nc2ccccc2s1	aSyn 5UTR act -82
O=C(CSc1nc2ccccc2o1)c1ccccc1	aSyn 5UTR act -95
COc1ccc(C(=O)Nc2ccc(Cl)c(Cl)c2)c(OC)n1	aSyn 5UTR act -104.5
COc1ccc(OCc2cc(C(=O)NC(C)c3cnn(C)c3)no2)c(Cl)c1 (configuration not stated)	aSyn 5UTR act -106
COc1cccc(N2CCN(c3ncnc4c3[nH]c3ccccc34)CC2C)c1 (configuration not stated)	aSyn 5UTR act -73.5
Clc1ccccc1-c1csc(Nc2cccnc2)n1	aSyn 5UTR act -71.5
CCc1cc2cc(C(=O)Nc3ccc(F)cc3)sc2s1	aSyn 5UTR act -150
Cc1ccc(C(=O)CSc2nnc(C(C)C)n2C)cc1C	aSyn 5UTR act -75
Cc1ccc(NC(=O)c2cncc(Br)c2)cc1S(=O)(=O)N(C)C	aSyn 5UTR act -126.9
Clc1ccc(-c2nc(Cc3ccccc3)no2)cc1	aSyn 5UTR act -141
CCOC(=O)c1c(C)nc2sc(C(=O)Nc3ccccc3)c(N)c2c1-c1ccc(OC)cc1	aSyn 5UTR act -191
O=C(Nc1ccccc1)NC1CCCCC1	aSyn 5UTR act -66
Cc1[nH]n(-c2nc(-c3ccc(Cl)cc3)cs2)c(=O)c1N=Nc1ccc(O)cc1	aSyn 5UTR act -118
O=C(CSc1nnc(-c2ccccc2)o1)N1CCCCC1	aSyn 5UTR act -74
CCOC(=O)c1ccc(NC(=O)C(=O)NCc2ccco2)cc1	aSyn 5UTR act -82
O=C(/C=C/c1ccc2ccccc2c1)c1ccoc1	aSyn 5UTR act -123
O=C(CSc1nc2ccccc2[nH]1)N1CCCCC1	aSyn 5UTR act -136
Cc1cccc(-c2nnc(NC(=O)c3ccco3)s2)c1	aSyn 5UTR act -124
N#C/C(=C\c1ccc(OCc2ccc(Br)cc2)cc1)C(=O)Nc1cccc(C(=O)O)c1	aSyn 5UTR act -76.2
Cc1ccc(NC(=O)c2ccc(OC(=O)COc3ccc(Cl)cc3C)cc2)cc1	aSyn 5UTR act -79
Cc1ccc(C(=O)NCCc2c[nH]c3ccccc23)s1	aSyn 5UTR act -178
CCCCOC(=O)Nc1ccc(N(C)C)cc1	aSyn 5UTR act -162
Clc1ccc(CSc2nnc3ccccn23)c(Cl)c1	aSyn 5UTR act -75
